The record followed here is PubChem BioAssay (NCATS).

Molecules are shown by their SMILES. “And” between values parts separate entries of the source, which are not always exact repeats. Identical values can stand only once. Results filed as inconclusive are left out. The source made the active and inactive calls. Unless noted, calls come from the whole dose curve; as a rule, active = well fitted curve in the direction sought with a large enough effect; inconclusive = small, poorly fitted or top-dose-only effect, or another doubt; inactive = no such curve, though single readings can be large; an effect the other way counts as inactive or inconclusive.

Test [1] is described as follows: AP1 Signaling Pathway (AID 357; active = well fitted curve in either direction with a large enough effect, not every such curve was filed as active; note: % is set by controls: 0 for no effect and ±100 for the full control effect). The following applies: ME-180 AP-1-bla reporter, EGF-induced, beta-lactamase ratio, 5 h; at 7.69 µM (top of the series) unless noted. The gist of the method: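 Cells are seeded overnight, exposed to compound titrations and an EC50 level of EGF for 5 hours at 37 °C, then loaded with CCF4 dye for 2.5 hours. Beta-lactamase activity under the AP-1 element is read as a blue/green ratio.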

Test [2] addresses Cytochrome P450 1A2 (Homo sapiens) (UniProt P05177). The test can be described thus: p450-cyp1a2 (AID 410; calls by dose curve; note: potency is the fitted concentration of half-maximal effect). An outline of the steps:
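O-Demethylation of luciferin 6' methyl ether by human CYP1A2 is monitored as luciferase luminescence. Substrate sits at Km (100uM); enzyme is 20nM. Values are scaled to 57 uM furafylline as maximal inhibition.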

Test [3] is described as follows: NFAT Signaling Pathway (AID 444; active = well fitted curve in either direction with a large enough effect, not every such curve was filed as active;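 note: carbachol stimulus at about its EC50 of 1 µM final; % is set by controls: 0 for no effect and ±100 for the full control effect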). The following applies: Jurkat NFAT-bla M1, carbachol, beta-lactamase ratio, 5 h; at 7.69 µM (top of the series) unless noted. The gist of the method: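 Jurkat cells carrying an NFAT-driven β-lactamase reporter and co-transfected muscarinic M1 receptor were treated with compound plus carbachol (1 uM final, an EC50 level) for 5 h at 37 °C. CCF4 loading followed for 1 h at RT; 460/530 nm ratio gave %activity.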

The nature of test [4]: Stat Signaling Pathway (AID 446; active = well fitted curve in either direction with a large enough effect, not every such curve was filed as active;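 note: ME-180 cervical cancer cells given 40 pM IL-6 alongside compound; SIE-controlled beta-lactamase reporter measured as 460/530 nm FRET emission ratio; % is set by controls: 0 for no effect and ±100 for the full control effect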). The following applies: ME-180 (cervical carcinoma) SIE beta-lactamase reporter, IL-6 stimulated, 5 h; at 7.69 µM (top of the series) unless noted. An outline of the steps: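 Normalization used AC90 stimulation (300 pM IL-6) and AC90 inhibition (125 nM pan-JAK inhibitor at 40 pM IL-6). The underlying signal is SIE-driven beta-lactamase in ME-180 cells after 5 h IL-6 exposure with compound.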

The target of test [5] is Glucocorticoid receptor (Homo sapiens) (UniProt P04150). Description: GR-GFP Redistribution (AID 450;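 active = compounds whose dose series gives a full or clear partial fitted curve of increased nuclear translocation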; note: potency is the fitted concentration of half-maximal effect). As to conditions: U2OS GR-GFP nuclear translocation, laser cytometry, 2 h.
Chain of Glucocorticoid receptor (Homo sapiens) (P04150 whole entry, looked up, the tested form may be a part): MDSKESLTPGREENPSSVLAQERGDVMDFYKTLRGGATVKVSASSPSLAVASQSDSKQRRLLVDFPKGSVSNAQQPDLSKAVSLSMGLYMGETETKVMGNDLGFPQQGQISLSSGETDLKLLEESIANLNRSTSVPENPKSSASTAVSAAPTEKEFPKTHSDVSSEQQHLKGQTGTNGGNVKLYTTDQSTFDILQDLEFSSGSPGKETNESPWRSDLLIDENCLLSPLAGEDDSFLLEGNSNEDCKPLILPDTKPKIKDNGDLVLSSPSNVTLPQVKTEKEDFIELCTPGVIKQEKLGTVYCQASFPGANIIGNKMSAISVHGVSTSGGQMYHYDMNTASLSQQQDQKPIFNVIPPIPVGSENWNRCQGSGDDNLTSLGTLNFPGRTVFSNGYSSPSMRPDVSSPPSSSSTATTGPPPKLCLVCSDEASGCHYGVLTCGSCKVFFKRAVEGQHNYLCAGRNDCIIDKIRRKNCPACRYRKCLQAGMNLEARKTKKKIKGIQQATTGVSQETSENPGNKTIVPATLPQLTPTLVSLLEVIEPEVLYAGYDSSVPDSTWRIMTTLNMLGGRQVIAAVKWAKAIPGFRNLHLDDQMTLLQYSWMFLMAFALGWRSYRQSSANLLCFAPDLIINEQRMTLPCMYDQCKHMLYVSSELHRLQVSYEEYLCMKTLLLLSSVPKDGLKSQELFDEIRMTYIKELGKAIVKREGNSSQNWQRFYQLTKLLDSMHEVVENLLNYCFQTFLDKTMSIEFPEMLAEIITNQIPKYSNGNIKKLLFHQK
For test [6] the target is unchanged. The test can be described thus: GR-EFC Redistribution (AID 451; calls by dose curve; note: potency is the fitted concentration of half-maximal effect). As to conditions: CHO-K1 GR-EFC translocation, beta-gal luminescence, 2 h. An outline of the steps: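 CHO-K1 cells stably expressing nuclear-localized β-gal enzyme acceptor and GR fused C-terminally to the enzyme donor fragment; ligand-driven nuclear translocation restores β-gal by complementation. Compounds titrated up to 46 uM final, 2 h at 37 °C; luminescence read.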

Test [7] has as its target Mitogen-activated protein kinase 10 (Mus musculus) (UniProt Q61831). Description: JNK3 AlphaScreen Assay (AID 530; active = well fitted curve in either direction with a large enough effect, not every such curve was filed as active;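 note: kinase came from lysate of stimulated human HepG2 cells; signal reports phosphorylation of biotinylated GST-cJun 1-79 at Ser73 with 10 µM ATP; % is set by controls: 0 for no effect and ±100 for the full control effect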). The gist of the method: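 Phosphorylation of biotinylated GST-cJun(1-79) at Ser73 is measured by AlphaScreen proximity luminescence. Enzyme is JNK3 in HepG2 lysates activated with interleukin-1beta and tumor necrosis factor alpha; ATP is 10 uM final.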
The target in test [8] is 3',5'-cyclic-AMP phosphodiesterase 4B (Homo sapiens) (UniProt Q07343). Description: qHTS Assay for Inhibitors of PDE-IV (AID 607; active = well fitted activation curve with a large enough effect in the main read-out, with a control signal flat, not every such curve was filed as active; note: % of control where 0% means no effect). An outline of the steps: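 HEK293 ACTOne cells with CNG channel (1000/well), endogenous PDE4; membrane potential dye, compounds up to 22.9 uM final. Fluorescence Ex 535/Em 590; RO 20-1724 (100 uM final) as reference.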
Chain of 3',5'-cyclic-AMP phosphodiesterase 4B (Homo sapiens) (Q07343 whole entry, looked up): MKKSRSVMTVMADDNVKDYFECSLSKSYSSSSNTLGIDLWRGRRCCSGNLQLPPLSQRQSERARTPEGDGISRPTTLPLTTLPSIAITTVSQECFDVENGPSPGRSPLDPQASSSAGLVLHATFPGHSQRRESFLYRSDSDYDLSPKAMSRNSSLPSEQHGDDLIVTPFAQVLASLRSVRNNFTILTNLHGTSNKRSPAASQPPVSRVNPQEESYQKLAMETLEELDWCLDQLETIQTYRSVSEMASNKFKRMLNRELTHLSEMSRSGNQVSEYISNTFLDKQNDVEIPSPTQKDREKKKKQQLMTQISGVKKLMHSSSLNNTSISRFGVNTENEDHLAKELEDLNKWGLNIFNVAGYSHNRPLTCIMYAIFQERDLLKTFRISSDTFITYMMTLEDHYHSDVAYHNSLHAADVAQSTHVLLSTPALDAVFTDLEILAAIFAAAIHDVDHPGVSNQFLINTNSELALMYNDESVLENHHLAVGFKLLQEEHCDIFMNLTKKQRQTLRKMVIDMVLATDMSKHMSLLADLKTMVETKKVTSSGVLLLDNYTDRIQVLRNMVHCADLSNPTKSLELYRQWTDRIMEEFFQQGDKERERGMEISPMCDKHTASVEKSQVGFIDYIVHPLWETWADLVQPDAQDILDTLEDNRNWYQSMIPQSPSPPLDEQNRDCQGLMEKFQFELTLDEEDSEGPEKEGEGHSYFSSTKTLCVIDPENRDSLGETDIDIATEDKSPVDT
Test [9] is described as follows: qHTS Assay for Lipid Storage Modulators (AID 1519; calls by dose curve). The following applies: Drosophila S3 cells, BODIPY lipid droplet/cell ratio, laser cytometry, cells loaded with oleic acid; for activity change, negative = inhibition: at 25.7 µM (top of the series). An outline of the steps: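 Cells seeded at 5,000 per well were treated with compounds over a concentration series and loaded with oleic acid (400 uM, as added). Lipid droplet fluorescence (488 nm excitation, 500-530 nm channel) was read by laser-scanning cytometry and normalized to 20 uM Triacsin C.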

Test [10] deals with ATP-dependent 6-phosphofructokinase (Trypanosoma brucei brucei) (UniProt O15648). The test can be described thus: qHTS Assay to Find Inhibitors of T. brucei phosphofructokinase: hit validation (AID 492961). An outline of the steps: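 Percent activity derived from corrected luminescence, normalized between 0x and 1x enzyme controls, then fitted to concentration-response curves. Conditions: 1.25 nM PFK, 0.1 mM ATP, 0.5 mM F6P, 45 min RT.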
Chain of ATP-dependent 6-phosphofructokinase (Trypanosoma brucei brucei) (O15648 whole entry, looked up): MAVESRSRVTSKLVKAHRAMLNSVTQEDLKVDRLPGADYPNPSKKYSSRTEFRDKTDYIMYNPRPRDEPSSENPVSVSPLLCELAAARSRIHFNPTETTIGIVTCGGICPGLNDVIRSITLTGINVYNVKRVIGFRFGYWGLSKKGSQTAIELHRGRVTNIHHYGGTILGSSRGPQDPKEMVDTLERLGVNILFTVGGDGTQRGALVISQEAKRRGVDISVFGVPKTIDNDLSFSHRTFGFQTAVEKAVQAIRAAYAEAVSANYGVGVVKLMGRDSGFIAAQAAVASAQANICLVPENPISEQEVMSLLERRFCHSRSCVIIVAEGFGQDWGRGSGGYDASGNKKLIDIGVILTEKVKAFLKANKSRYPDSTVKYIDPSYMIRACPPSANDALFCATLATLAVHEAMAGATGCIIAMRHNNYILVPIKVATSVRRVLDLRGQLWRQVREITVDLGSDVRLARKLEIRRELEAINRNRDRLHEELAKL

Test [11] concerns the target Ubiquitin carboxyl-terminal hydrolase 1 (Homo sapiens) (UniProt O94782). Description: Inhibitors of USP1/UAF1: Pilot qHTS (AID 504865).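 Note: rhodamine fluorescence freed from ubiquitin-rhodamine substrate followed over time; top concentration of the series differs between compounds; % is set by controls: 0 for no effect and ±100 for the full control effect; nearly all actives have a fitted effect of over 35% in size.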 The gist of the method:
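USP1/UAF1 complex at 1 nM preincubated 15 min at room temperature with compound, then Ub-Rho substrate added at 150 nM final. Fluorescence (480/540 nm) read kinetically in 50 mM HEPES pH 7.8, 0.5 mM EDTA, 1 mM TCEP, 0.1 mg/ml BSA, 0.01% Tween-20.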

The target of test [12] is Luciferin 4-monooxygenase (Photinus pyralis) (UniProt P08659). Description: Biochemical firefly luciferase enzyme assay for NPC (AID 624030).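 Note: purified P. pyralis luciferase at 10 nM with luciferin and ATP substrate; 0% = DMSO and -100% = full luciferase inhibition by PTC124 control; nearly all actives have a fitted effect of over 70% in size.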 An outline of the steps:
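Counter-screen for direct inhibition of the luciferase enzyme by approved-drug library compounds, run at 10 nM enzyme in 50 mM Tris acetate (final). Luminescence was read within 5 min of enzyme-buffer addition and normalized to PTC124 versus DMSO (0%).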

Test [13] is described as follows: qHTS profiling for inhibitors of Plasmodium falciparum proliferation (AID 504749).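 Note: 0% = DMSO vehicle and full inhibition = artemisinin control; nearly all actives have a fitted effect of over 60% in size.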 As to conditions: P. falciparum in erythrocytes, SYBR Green DNA, 72 h. The gist of the method: (§1)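 Quantitative HTS: compounds pinned into medium, infected erythrocytes added (0.3% parasitemia, 2.5% hematocrit), 72 h culture at 37 C under 5% CO2. Saponin/Triton lysis with SYBR Green I, overnight RT, then fluorescence read.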

In the next test the test system is AS120. Described as above. The following applies: P. falciparum in erythrocytes, SYBR Green DNA, 72 h; series mostly up to 28.7 µM. The gist of the method: as §1
Another test has as its system CP201. The description is as above. The following applies: P. falciparum in erythrocytes, SYBR Green DNA, 72 h; series mostly up to 12.8 µM. The gist of the method: as §1
In the next test the test system is CP238. Described as above. The following applies: P. falciparum in erythrocytes, SYBR Green DNA, 72 h; series mostly up to 12.8 µM. An outline of the steps:
as §1

The subject of a further test is CP262. The description is as above. As to conditions: P. falciparum in erythrocytes, SYBR Green DNA, 72 h; series mostly up to 12.8 µM. The gist of the method:
as §1

The subject of another test is CP265. Described as above. The following applies: P. falciparum in erythrocytes, SYBR Green DNA, 72 h; series mostly up to 12.8 µM. The gist of the method: as §1
For the next test, the system named is FAB9. Described as above. The following applies: P. falciparum in erythrocytes, SYBR Green DNA, 72 h; series mostly up to 12.8 µM. An outline of the steps: as §1
The test system of another test is JCK. Described as above. The following applies: P. falciparum in erythrocytes, SYBR Green DNA, 72 h; series mostly up to 12.8 µM. An outline of the steps:
as §1

Setting [14] is: measured here: cell count channel max response.
[15] abbreviates: measured here: lipid channel max response.
The mark [16] stands for this setting: at 12.8 µM (top of the series), parasite line A.
The mark [17] stands for this setting: at 12.8 µM (top of the series), parasite line B.

Chain of Cytochrome P450 1A2 (Homo sapiens) (P05177 whole entry, looked up): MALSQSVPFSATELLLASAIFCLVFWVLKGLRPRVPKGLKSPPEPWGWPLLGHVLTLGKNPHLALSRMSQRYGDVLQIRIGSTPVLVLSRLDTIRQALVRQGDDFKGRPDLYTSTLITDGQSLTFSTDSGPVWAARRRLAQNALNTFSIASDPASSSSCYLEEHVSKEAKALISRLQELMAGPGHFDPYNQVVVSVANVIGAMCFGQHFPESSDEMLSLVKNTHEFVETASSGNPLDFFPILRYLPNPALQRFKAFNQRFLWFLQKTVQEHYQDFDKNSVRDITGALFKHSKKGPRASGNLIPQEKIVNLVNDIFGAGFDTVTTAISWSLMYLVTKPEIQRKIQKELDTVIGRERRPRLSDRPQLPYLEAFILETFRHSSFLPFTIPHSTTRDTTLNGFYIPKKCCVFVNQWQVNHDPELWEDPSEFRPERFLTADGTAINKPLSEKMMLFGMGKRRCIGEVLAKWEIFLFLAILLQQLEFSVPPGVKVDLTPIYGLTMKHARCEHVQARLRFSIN
Chain of Luciferin 4-monooxygenase (Photinus pyralis) (P08659 whole entry, looked up): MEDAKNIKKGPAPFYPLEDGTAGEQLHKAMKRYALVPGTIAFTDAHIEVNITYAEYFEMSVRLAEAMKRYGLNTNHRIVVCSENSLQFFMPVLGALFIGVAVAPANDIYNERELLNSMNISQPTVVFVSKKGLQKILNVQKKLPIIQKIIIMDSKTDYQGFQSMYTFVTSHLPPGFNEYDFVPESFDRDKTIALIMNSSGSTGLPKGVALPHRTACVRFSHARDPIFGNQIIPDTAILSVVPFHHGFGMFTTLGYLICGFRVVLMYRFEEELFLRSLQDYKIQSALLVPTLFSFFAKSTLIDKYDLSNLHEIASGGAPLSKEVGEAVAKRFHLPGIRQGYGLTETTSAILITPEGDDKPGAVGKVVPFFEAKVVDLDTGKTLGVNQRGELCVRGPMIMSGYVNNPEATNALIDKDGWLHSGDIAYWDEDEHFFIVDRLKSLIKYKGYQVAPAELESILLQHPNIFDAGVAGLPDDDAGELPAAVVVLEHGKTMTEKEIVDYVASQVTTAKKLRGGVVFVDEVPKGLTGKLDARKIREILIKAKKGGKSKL
Chain of Ubiquitin carboxyl-terminal hydrolase 1 (Homo sapiens) (O94782 whole entry, looked up): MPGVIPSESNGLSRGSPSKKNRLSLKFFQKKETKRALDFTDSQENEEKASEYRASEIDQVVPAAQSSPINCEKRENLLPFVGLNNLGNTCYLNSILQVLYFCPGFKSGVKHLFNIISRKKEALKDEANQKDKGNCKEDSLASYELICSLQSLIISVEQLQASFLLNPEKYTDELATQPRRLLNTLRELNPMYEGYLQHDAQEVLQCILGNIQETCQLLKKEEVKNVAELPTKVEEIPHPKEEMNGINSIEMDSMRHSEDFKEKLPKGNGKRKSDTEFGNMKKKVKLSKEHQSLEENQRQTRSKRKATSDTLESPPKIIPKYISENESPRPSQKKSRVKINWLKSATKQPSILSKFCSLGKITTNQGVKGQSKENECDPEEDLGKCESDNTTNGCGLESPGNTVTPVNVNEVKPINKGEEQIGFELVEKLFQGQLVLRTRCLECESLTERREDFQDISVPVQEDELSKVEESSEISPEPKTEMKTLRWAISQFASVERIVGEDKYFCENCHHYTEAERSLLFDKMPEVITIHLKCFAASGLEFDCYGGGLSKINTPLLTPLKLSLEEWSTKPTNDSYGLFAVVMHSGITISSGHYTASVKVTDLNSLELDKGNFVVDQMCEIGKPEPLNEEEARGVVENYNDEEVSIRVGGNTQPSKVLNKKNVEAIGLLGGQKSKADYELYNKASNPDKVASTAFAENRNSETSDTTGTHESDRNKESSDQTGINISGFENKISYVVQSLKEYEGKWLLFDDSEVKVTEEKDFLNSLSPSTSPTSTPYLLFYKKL

In the case of `Cn1c(=O)c2c(ncn2C[C@@H](O)CO)n(C)c1=O`, the activity change, negative = inhibition in test [1] was 9.72% [at 17.2 µM] (inactive); in test [3] it was -4.3% [at 17.2 µM] (inactive); in test [9], 0.654% (inactive). The Potency entry (in test [2]; in test [7]; in test [8]; in [11]; in the test on AS120; in the test with CP201) was “inactive” in each case. The Potency result with CP238, in the test with CP262, in the test on CP265, with FAB9 and with JCK was “inactive” in each case. For the same compound, the activity, negative = inhibition is 11.3% [at 17.2 µM] (inactive) in test [4], 0.439% (inactive) in test [13] (setting [16]) and -2.95% (inactive) in test [13] (setting [17]). Besides, the Potency in [5] and in test [6] was > 20.6 µM (inactive) throughout. The max response in test [9] (setting [14]) was -0.539%; in test [9] (setting [15]), -0.706%. Also, the call in test [10] and in test [12] was inactive.

Regarding `CC1(C)S[C@@H]2[C@H](NC(=O)[C@H](C(=O)O)c3ccsc3)C(=O)N2[C@H]1C(=O)O`, the activity change, negative = inhibition in test [1] is -4.81% [at 17.2 µM] (inactive) and 2.77% [at 17.2 µM] (inactive); in test [3], -7.87% [at 17.2 µM] (inactive) and 25.2% [at 17.2 µM] (inactive); in test [9] it was 1.08% (inactive). Moreover, the Potency result (in [2]; in test [7]; in test [8]; in test [11]; with AS120; in the test with CP201) was “inactive” each time. In addition, the Potency result in the test with CP238, in the test on CP262, with CP265, in the test with FAB9 and in the test with JCK was “inactive” in each case. The activity, negative = inhibition in test [4] is 6.96% [at 17.2 µM] (inactive) and -0.401% [at 17.2 µM] (inactive); in test [13] (at 28.7 µM (top of the series), parasite line A) it was -4.85% (inactive); in test [13] (at 28.7 µM (top of the series), parasite line B) it was 17.9% (inactive). Besides, the Potency in [5] and in test [6] was > 20.6 µM (inactive) each time. Moreover, the results for the max response in test [9] (setting [14]) and in test [9] (setting [15]) were -10.5% and -8.09%, respectively. In test [12], the compound was called inactive.

`CCC[C@H]1C(=O)N2C(N(C)C)=Nc3ccc(C)cc3N2C1=O`: the activity change, negative = inhibition was 1.43% [at 17.2 µM] (inactive) in [1], -21% [at 17.2 µM] (inactive) in [3] and -3.21% (inactive) in [9]. The Potency in [2] is 1.58 µM (active); in test [5] it was > 20.6 µM (inactive); in [6] it was > 20.6 µM (inactive). Moreover, the activity, negative = inhibition in test [4] was -9.03% [at 17.2 µM] (inactive); in test [13] (setting [16]), 12.2% (inactive); in test [13] (setting [17]), -0.686% (inactive). Moreover, the Potency result (in test [7]; in test [8]; in [11]; in the test with AS120; with CP201; in the test with CP238) was “inactive” throughout. In addition, the Potency result in the test with CP262, in the test on CP265, in the test on FAB9 and in the test with JCK was “inactive” in each case. The figures for the max response in [9] (setting [14]) and in test [9] (setting [15]) were -10.8% and -12%, respectively. Besides, the compound was called inactive in [10] and in test [12].

As for `NC(=O)OC[C@H](O)COc1ccc(Cl)cc1`, the activity change, negative = inhibition in [1] was -4.9% [at 17.2 µM] (inactive); in test [3], -9.21% [at 17.2 µM] (inactive); in test [9], -1.93% (inactive). Further, the Potency in [2] is 10 µM (active); in [5], > 20.6 µM (inactive); in test [6] it was > 20.6 µM (inactive). The activity, negative = inhibition in test [4] was 14.1% [at 17.2 µM] (inactive); in [13] (setting [16]) it was -2.39% (inactive); in [13] (setting [17]) it was -7.73% (inactive). Moreover, the Potency entry (in test [7]; in test [8]; in the test on AS120; in the test on CP201; in the test on CP238; in the test with CP262) was “inactive” throughout. Besides, the Potency result in the test on CP265, in the test on FAB9 and in the test on JCK was “inactive” each time. Besides, the max response in test [9] (setting [14]) stood at 14%; in test [9] (setting [15]), 12%. Moreover, the result in test [10] and in [12] was inactive.
